Assay outcomes from PubChem.
CHX counter: counter-screen hit for Shiga toxin inhibitors, cycloheximide. max response, %. cell reporter, cycloheximide protein synthesis inhibition counterscreen. hit rate 12% among 300,000. AID 2314; in the data active = max response mostly above about 13%, no sharp cut-off; inactive = mostly below about 14%; note: read at 38.3 µM for the half of the compounds with a filed dose; 0% is about no effect
Pf growth 48h: P. falciparum growth inhibition at 48 hours (one generation) | P. falciparum luciferase growth in erythrocytes, 48 h | Potency, µM (top dose mostly 28.7 µM), inactives show top-dose activity change, negative = inhibition, most hits filed as inhibitors | AID 504832 | hit rate 5.9% among 310,000; note: potency is the fitted concentration of half-maximal effect; % is set by controls: 0 for no effect and ±100 for the full control effect
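Here the parasites carry a stable luciferase gene and grow inside erythrocytes in Albumax-based RPMI medium with compound for one erythrocytic cycle. Activity is scored as loss of luminescent signal.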
Giardia FBPA inh: inhibitors of Giardia lamblia fructose-1,6-bisphosphate aldolase; A8B2U2; purified Giardia FBPA; Potency, µM (series often up to 59.6 µM), without a hit: at the top dose activity, negative = inhibition, hits mostly inhibitors; hit rate 0.71% among 290,000; AID 2451; note: potency is the fitted concentration of half-maximal effect; % is set by controls: 0 for no effect and ±100 for the full control effect; nearly all actives have a fitted effect of over 55% in size
Target sequence (A8B2U2 whole entry, looked up): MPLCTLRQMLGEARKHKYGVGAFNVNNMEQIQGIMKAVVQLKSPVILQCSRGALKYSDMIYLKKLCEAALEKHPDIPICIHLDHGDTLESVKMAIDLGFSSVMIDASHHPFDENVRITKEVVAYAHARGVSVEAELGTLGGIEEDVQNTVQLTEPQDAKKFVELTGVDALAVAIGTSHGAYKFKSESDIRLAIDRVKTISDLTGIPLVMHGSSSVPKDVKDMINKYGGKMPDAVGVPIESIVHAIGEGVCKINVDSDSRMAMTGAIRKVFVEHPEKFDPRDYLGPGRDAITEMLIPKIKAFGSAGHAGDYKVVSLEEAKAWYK
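Giardia FBPA (40 nM reagent) was preincubated 10 min at RT with compound (up to 57.5 uM final), then substrate plus GAPDH/TPI/NAD/arsenate coupling system with diaphorase/resazurin was added; resorufin fluorescence (525/598 nm) was read after 20 min.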
Pf growth 96h: P. falciparum growth inhibition at 96 hour, primary screen for plastid delayed-death inhibitors; Potency, µM (titrated, usually from 28.7 µM), inactives show top-dose activity change, negative = inhibition, usual class: inhibitors; P. falciparum luciferase reporter growth, 96 h; hit rate 6.9% among 320,000; note: potency is the fitted concentration of half-maximal effect; % is set by controls: 0 for no effect and ±100 for the full control effect
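Infected RBCs, 2% Hct / 0.05% parasitemia final; luciferase-reporter P. falciparum; cpd 96 h, 37 C, 5% CO2; luciferase detection reagent; luminescence.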
NS1 function inh: inhibitors of influenza NS1 protein function. Potency, µM (top dose mostly 46.1 µM), without a hit: top-dose activity, positive = more growth. hit rate 0.4% among 270,000. AID 2326; calls by dose curve; note: potency is the fitted concentration of half-maximal effect; actives are rising curves; nearly all actives have a fitted effect of over 50% in size
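A cell-based growth assay was used: compounds that relieve NS1-induced slow growth of budding yeast raise OD600. Assay medium was yeast nitrogen base with ammonium sulphate and -URA supplement, pH 6.0, with 2% galactose.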
Shiga inhibitor: inhibitors of Shiga toxin in Vero cells. Vero cells, Shiga toxin protein synthesis inhibition reporter. inhibition, % at 38.7 µM. hit rate 9.2% among 290,000. AID 2315; in the data active = inhibition mostly above about 28%, no sharp cut-off; inactive = mostly below about 43%; note: 0% is about no effect
* marks the source's active call; other numbers are inactive results; ? = inconclusive; . = not tested or not shown; ! = not active in a repeat; [ ] = another dose, or the depositor's remark. Most compounds without a hit are left out; they make up all but 21% or so of the library. Unless noted, calls come from the whole dose curve; as a rule, active = well fitted curve in the direction sought with a large enough effect; inconclusive = small, poorly fitted or top-dose-only effect, or another doubt; inactive = no such curve, though single readings can be large; an effect the other way counts as inactive or inconclusive.

SMILES | CHX counter | Pf growth 48h | Giardia FBPA inh | Pf growth 96h | NS1 function inh | Shiga inhibitor
O=C(CSc1ccc2nnc(-c3ccccn3)n2n1)Nc1ccccc1 | 1.2 | 13.1µM* | 2.3% | ? | 7.2% | -9.0
N#Cc1sc2nc(N3CCCCC3)c3c(c2c1N)CCCC3 | -0.7 | 5.22µM* | -8.3% | ? | 0.6% | -8.5
CC1(C)O[C@@H]2[C@H](O1)[C@@H](COS(=O)(=O)O)O[C@H]2n1cnc2c(N)ncnc21 | . | 29.6% | . | 50.7% | . | .
CC(C)c1ccc2[nH]c(O)c(N=NC(=O)c3cccc(S(=O)(=O)Nc4ccc(Cl)cc4)c3)c2c1 | -2.3 | 4.0% | 6.0% | 22.4% | 2.3% | -17.8
O=C(Cc1ccc(Br)cc1)N1CCCC1 | 6.0 | -5.9% | -5.2% | -3.0% | -7.2% | 15.9
O=S(=O)(c1ccccc1)[C@@]1(c2ccccc2)C[C@@H]2ON=C(c3cccc(Br)c3)[C@@H]2C1 | . | 11.7µM* | . | ? | . | .
O=c1cccc2n1CC1CC2CN(CCO)C1 (configuration not stated) | . | . | -0.1% | . | . | .
O=C(Nc1ccc(Nc2ccccc2)cc1)c1cccc(F)c1 | 35.9* | 61.2% | -1.7% | ? | -42.5% | 117.1*
Cn1cncc1C#Cc1ccc2cc(C(C)(C)O)oc(=O)c2c1 | . | ? | . | 0.2% | . | .
Cc1cccc(NC(=O)c2ccc(OCc3c(C)noc3C)cc2)c1 | . | -20.6% | . | ? | . | .
CC(C)OCCCN1CC(=O)N2C(c3cccc([N+](=O)[O-])c3)c3[nH]c4ccccc4c3C[C@H]2C1=O (some centres not stated) | -0.5 | 8.28µM* | 3.4% | ? | 12.5% | -4.9
CN(C)C1(CNC(=O)C2CCN(S(=O)(=O)c3cc(Cl)ccc3Cl)CC2)CCCCC1 | -5.0 | 5.6% | . | -48.3% | 7.7% | -18.3
COc1cc(/C=C2\CCC/C(=C\c3ccc(O)c(OC)c3)C2=O)ccc1O | 42.2* | 9.28µM* | -6.7% | 5.36µM*! | -0.8% | 76.3*
C=CCOc1ccc(/C(O)=C2\C(=O)C(=O)N(CCN(C)C)C2c2cccs2)cc1 (configuration not stated) | 40.2 | 19.2% | -5.4% | 26.5% | 10.7% | 61.6*
O=C(Nc1ccc(CN2CCCCC2)cc1)c1ccc2c(c1)OCO2 | 20.4* | 4.7% | 0.6% | . | 3.9% | 33.7*
COc1cc(C(=O)NC(C)c2ccc3ccccc3c2)cc(Cl)c1O (configuration not stated) | 1.4 | 0.5% | -6.5% | ? | ? | -0.7
O=C(/C=C/NNC(=O)c1ccccc1O)c1ccccc1 | 31.6* | 18.5% | -5.7% | -28.9% | 10.4% | .
CCCOc1ccc(C=Nc2ccc(OC)c(S(=O)(=O)N3CCOCC3)c2)c(O)c1 | . | 61.8% | . | 27.5% | . | .
COc1ccccc1Oc1ccc(N/C=C/C(=O)C(C)(C)C)cc1 | 13.7 | 0.4% | -4.1% | 0.1% | 9.0% | 44.9
CN(CC(=O)Nc1ccccc1Cl)C(=O)c1ccc(-c2cccc(C(F)(F)F)c2)o1 | . | 2.08µM* | . | 0.415µM* | . | .
COC(=O)N/N=C(\CCC(=O)O)c1cccs1 | 15.0* | 15.1% | 8.3% | 1.9% | 0.8% | 14.1
CCC(C(=O)Nc1cccc(OC)c1)n1nc(C)c2c(C)n(-c3ccccc3)nc2c1=O (configuration not stated) | -9.9 | ? | . | 38.1% | -9.4% | -3.4
CCOc1ncccc1C(=O)Nc1ccc(S(=O)(=O)N2CCCC2)cc1 | -2.1 | -15.4% | 0.3% | 7.3% | 0.8% | -22.6
COc1ccccc1NS(=O)(=O)c1cc(NC(=O)c2ccccc2F)ccc1N1CCOCC1 | 2.2 | 0.0% | -0.1% | 9.28µM* | . | -13.1
CCN1CCc2nc(NC(=O)CC(c3ccccc3)c3ccccc3)sc2C1 | -3.7 | 5.86µM* | 0.1% | 10.4µM* | 17.4% | -1.5
CCOc1ccc(N2C(=O)CC(=O)NC2=O)cc1 | -2.2 | -4.8% | 2.1% | 10.4µM* | 20.8% | .
CCC(=O)c1ccc(OC)c(OC)c1 | 1.9 | -6.5% | 6.7% | 30.3% | 2.0% | -15.9
O=C(c1cccc(C(F)(F)F)c1)C1CCCN(C(=O)CCCn2cncn2)C1 (configuration not stated) | 10.5* | 40.2% | -0.2% | ? | -0.9% | 14.6
N#Cc1ccc(C(=O)Nc2cccc3ncccc23)c(F)c1 | -2.0 | -2.8% | 1.0% | -13.0% | 8.7% | -5.9
Cc1nnc(NC(=O)CSc2ccc3nnc(-c4ccccn4)n3n2)s1 | -2.9 | ? | -4.6% | ? | . | -5.9
